# Screens (PubChem BioAssay)
# SMN2 splice enh: enhancers of SMN2 splice variant expression | HEK293 SMN2-luciferase splicing reporter, luminescence, 30-36 h | Potency, µM (top dose mostly 46.1 µM), for the others: at the top dose activity change, positive = activation, usual class: activators | 210,000 compounds, 2.8% hits | AID 1458; note: % of control where 0% means no effect; nearly all actives have a fitted effect of over 55% in size
#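 qHTS luciferase splicing reporter: luminescence rises when SMN2 exon 7 is included in transfected HEK293 cells. Compound exposure lasted 30-36 h at 37C, with 4.5 mM final sodium butyrate as control, followed by a ONE-Glo read.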
# NPC1 promoter act: activators of NPC1 promoter; AID 485313; 320,000 compounds, 2.4% hits; Huh7 NPC1 promoter luciferase reporter, 24 h; Potency, µM (highest dose often 9.22 µM), inactives show at the highest dose activation, hits mostly activators; note: % of control where 0% means no effect; nearly all actives have a fitted effect of over 60% in size
#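 Readout is luciferase luminescence, reflecting NPC1 promoter activation in stably transfected Huh7 cells after 24 h compound exposure at 37 °C in reduced-serum medium with 10% FBS.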
# Rab9 promoter act: activates the Rab9 promoter; Huh7 Rab9 promoter-luciferase reporter, luminescence, 24 h; Potency, µM (top dose mostly 9.22 µM), for inactives: at the highest dose activation, negative = inhibition, most hits filed as activators; 320,000 compounds, 2.8% hits; AID 485297; note: % of control where 0% means no effect; nearly all actives have a fitted effect of over 60% in size
#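 Measured in stably transfected Huh7 cells bearing a Rab9 promoter–luciferase construct: 24 h compound treatment at 37 °C, followed by luminescence detection.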
# p53 reactivation: re-activators of mutant p53. 320,000 compounds, 0.063% hits. Potency, µM (highest dose often 92.2 µM), for the others: at the top dose activity change, positive = activation, hits mostly activators. H1299 p53-A138V BP100-luciferase reporter, luminescence, 24 h; note: % of control where 0% means no effect; nearly all actives have a fitted effect of over 45% in size
#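 H1299 (p53-null), stable ts p53-A138V + BP100-Luc; 1000 cells/well, Opti-MEM/10% FBS; cpd 4 pt, 1:5; 24 h, 37 deg C, 5% CO2; detection reagent 10 min RT; luminescence.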
# FLuc modulator: firefly luciferase modulation, counter-screen for miR-21 project | AID 588342 | P08659 | purified FLuc, Km substrates, luminescence inhibition | 360,000 compounds, 6.9% hits | Potency, µM (titrated, usually from 57.5 µM), for inactives: at the top dose activity change, negative = inhibition, hits mostly inhibitors;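 note: plate controls were vehicle for no effect and reference inhibitor for full effect; nearly all actives have a fitted effect of over 55% in size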
# Target sequence (P08659 whole entry, looked up): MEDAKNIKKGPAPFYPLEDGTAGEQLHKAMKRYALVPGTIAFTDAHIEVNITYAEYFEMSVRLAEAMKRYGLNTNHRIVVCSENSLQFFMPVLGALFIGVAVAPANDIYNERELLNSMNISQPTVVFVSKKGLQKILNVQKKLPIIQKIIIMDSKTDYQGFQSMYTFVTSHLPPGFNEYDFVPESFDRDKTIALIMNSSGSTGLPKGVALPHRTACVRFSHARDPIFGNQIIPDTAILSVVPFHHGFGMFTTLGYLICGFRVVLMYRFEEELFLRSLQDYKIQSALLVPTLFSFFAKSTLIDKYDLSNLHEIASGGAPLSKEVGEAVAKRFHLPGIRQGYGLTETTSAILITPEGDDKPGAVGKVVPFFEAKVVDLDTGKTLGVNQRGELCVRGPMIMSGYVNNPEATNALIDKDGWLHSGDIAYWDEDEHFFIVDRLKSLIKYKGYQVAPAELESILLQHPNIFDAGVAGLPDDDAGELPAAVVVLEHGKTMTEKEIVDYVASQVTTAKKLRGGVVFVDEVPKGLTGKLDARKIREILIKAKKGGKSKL
#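 Purified P. pyralis luciferase (10nM final) with 10uM D-luciferin and 10uM ATP (Km levels) in 50mM Tris acetate pH 7.5, 10mM Mg acetate, 0.01% Tween-20, 0.05% BSA; qHTS 6-point titration, ~60 µM downward; luminescence read.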
# ELG1 genotox: induces genotoxicity in HEK293T cells with luciferase-tagged ELG1; HEK293T ELG1-luciferase reporter, luminescence, 16 h; Potency, µM (titrated, usually from 46 µM), for the others: at the highest dose activity change, positive = activation, hits mostly activators; 330,000 compounds, 1.3% hits; AID 504466; note: % of control where 0% means no effect; nearly all actives have a fitted effect of over 60% in size
#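 Cells (2,000/well) expressing the ELG1-luciferase fusion are dosed by pin tool and kept 16 hr at 37 °C, 5% CO2. Signal comes from ONE-Glo luciferase reagent after 30 min at room temperature.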
# * marks the source's active call; other numbers are inactive results; u = inconclusive; x = no result given; [ ] = another dose, or the depositor's remark. Only some compounds are listed: those with a hit (about 7.3% of all), similar ones and a draw of the others. Calls come from the whole dose curve; as a rule, active = well fitted curve in the direction sought with a large enough effect; inconclusive = small, poorly fitted or top-dose-only effect, or another doubt; inactive = no such curve, though single readings can be large; an effect the other way counts as inactive or inconclusive. Potency is the fitted concentration of half-maximal effect.
SMILES,SMN2 splice enh,NPC1 promoter act,Rab9 promoter act,p53 reactivation,FLuc modulator,ELG1 genotox
CC(=O)Nc1ccc2nc(NC(=O)c3ccc([N+](=O)[O-])s3)sc2c1,x,22%,u,24%,5.4µM*,3%
Cc1ccc(NC(=O)c2cccc(NC(=O)/C=C/c3ccco3)c2)cc1C,18µM*,u,3.2µM*,u,1.9µM*,0%
O=C(COC(=O)c1ccc(O)cc1)Nc1cc(C(F)(F)F)ccc1Cl,12%,-4%,-2%,-5%,1%,-4%
COc1cc(/C=N/NC(=O)c2ccc(=O)[nH]n2)ccc1O,18%,12%,-9%,0%,-3%,0%
CCCSc1nc2c3c(sc2c(=O)[nH]1)CC(C)(CC)OC3 (stereo not drawn),9%,5%,3%,7%,5.4µM*,4%
COc1ccc(-c2cn3nc(SCC(=O)NCC4CCCO4)ccc3n2)cc1 (stereo not drawn),x,u,1.6µM*,10%,2.7µM*,u
CC(=O)Nc1cccc(-c2nc3ccccc3o2)c1,x,28%,30%,-4%,19µM*,u
Cc1ccc(CSc2nc3ncccc3[nH]2)cc1,1.8µM*,0.56µM*,0.79µM*,-1%,2.4µM*,24%
COC(=O)N/N=C/c1ccccc1,30%,-2%,4%,11%,-16%,10%
COc1ccc(OC)c(-c2cc(C(=O)N3CCN(c4ncccn4)CC3)c3ccccc3n2)c1,-21%,3%,9%,-7%,-2%,-8%
CC(C)(C)c1ccc(/C=N/OCC(=O)NCc2ccc(F)cc2)cc1,-12%,-1%,0%,-2%,30µM*,-3%
Cc1ccc(Cn2cnc3c(nnn3Cc3ccc(Cl)cc3)c2=O)cc1,-12%,-5%,-2%,2%,7%,5%
COc1ccc(CCN(C)CCC(=O)Nc2cc(C)ccc2C)cc1OC,-7%,1%,-2%,1%,13µM*,-1%
O=C1c2cccc3cccc(c23)C(=O)N1/N=C/c1ccc(O)cc1O,9%,-2%,3%,-4%,2%,3%
CCOC(=O)C1CCCc2c1[nH]c1c(C(N)=O)cccc21 (stereo not drawn),24%,10%,2%,10%,-1%,-2%
COc1ccc(-c2ccc(SCC(=O)c3cccs3)nn2)cc1,13µM*,12%,27%,3%,11µM*,u
O=C(Nc1ccc2oc(-c3ccccc3F)nc2c1)c1ccccc1F,x,2.2µM*,3.5µM*,x,4.8µM*,16%
COc1cccc2cc(C(=O)NCc3ccc(F)cc3)c(=N)oc12,x,0%,-2%,0%,8.5µM*,6%
O=C(Nc1ccc2oc(=O)ccc2c1)c1cc2ccccc2o1,3.5µM*,2.5µM*,1.6µM*,u,7.6µM*,u
Cc1cccc(-n2ncc3c(N4CCCC4)ncnc32)c1,1.6µM*,0.5µM*,0.63µM*,x,0.95µM*,u
COc1ccc(C2CC(=O)c3cc(-c4nc(-c5cccc([N+](=O)[O-])c5)cs4)c(=O)n(-c4ccc(C)c(C)c4)c3C2)cc1 (stereo not drawn),-11%,x,x,x,-3%,x
CC(=O)N1c2ccc(S(=O)(=O)NCc3ccc(Cl)cc3)cc2CC1C (stereo not drawn),x,x,x,x,-11%,x
CCCCC(=O)Nc1nnc(-c2ccco2)o1,18%,2%,-3%,6%,-1%,-9%
Fc1ccc(Nc2ccnc(Nc3ccc(F)cc3)n2)cc1,x,u,u,u,8.5µM*,u
Cc1cccc(NC(=O)c2oc3ccc(S(=O)(=O)N(C)C4CCCCC4)cc3c2C)c1C,x,x,x,x,-5%,x
SMILES,SMN2 splice enh,NPC1 promoter act,Rab9 promoter act,p53 reactivation,FLuc modulator,ELG1 genotox
CCC(Cc1ccccc1)NC(=O)CN1C(=O)COc2ccc(S(=O)(=O)N3CCCCCC3)cc21 (stereo not drawn),2%,x,x,x,-4%,x
Cc1cccc(NC(=O)c2ccc(CNS(=O)(=O)c3ccc4c(c3)C(C)(C)C(=O)N4C)cc2)c1,x,x,x,x,-11%,x
Oc1cccc(/C=N/NC(=S)Nc2cccnc2)c1O,-82%,0%,-2%,u,u,u
Cc1cccc(NC(=O)c2ccc(OC3CSC3)cc2)c1,18µM*,2.5µM*,4µM*,u,1.9µM*,10µM*
CN(C)c1ccc(C(C#N)c2ccccc2)nn1 (stereo not drawn),6%,3.2µM*,1.4µM*,6%,-4%,1%
O=C(Nc1ccc(Cl)cn1)c1cccc(F)c1,16µM*,u,u,u,11µM*,u
Cc1ccc(-n2nnnc2SCc2nnc(-c3ccccc3Br)o2)cc1,-29%,-2%,-11%,2%,-16%,9%
Cc1csc(C2=C(O)CN(c3ccc4c(c3)OCCOCCOCCOCCO4)C2=N)n1,0%,2%,1%,4%,-1%,1%
Cc1cccc(NN=C2c3ccccc3-c3ccccc32)c1,-5%,18%,3%,7%,u,-1%
Cc1ccc2c(NC(=O)c3ccco3)cccc2n1,x,4%,-1%,x,-6%,6%
Cc1c(C(=O)OC(C)C)sc(N)c1C(=O)OC(C)C,24%,20%,27%,24%,21µM*,11%
CC1(C)Cc2c(ccc3ccccc23)C(NNC(=O)c2cccnc2)=N1,16%,-4%,-10%,2%,-2%,2%
Cc1cc(C(=O)CSc2nc3ccccc3o2)c(C)n1CC1CCCO1 (stereo not drawn),-89%,0.71µM*,0.79µM*,u,1.3µM*,2%
CCOC(=O)c1ccc(NC(=O)c2oc3ccc4c(c3c2C)C(=O)CC(C)(CC)O4)cc1 (stereo not drawn),5%,x,x,x,-16%,x
O=C(Nc1ccccc1-c1nc2ccccc2s1)c1cccnc1Cl,-20%,1%,4%,-12%,1%,-5%
N#C/C(=C\c1ccccc1)C(=O)Nc1nncs1,x,-2%,9%,-1%,19µM*,0%
Cc1nn(-c2ccccc2)c(N)c1N=Nc1ccc(Cl)cc1,22µM*,2.5µM*,2µM*,u,8.5µM*,u
COc1ccc(CCNC(=O)CN2c3cccc4cccc(c34)S2(=O)=O)cc1,x,-1%,1%,-11%,-1%,1%
Nc1nc2c(C(=O)N3CCOCC3)nnn2c2ccccc12,x,3.2µM*,3.2µM*,1%,12µM*,u
O=C(CC(=O)N/N=C/c1ccc(F)cc1)N/N=C/c1ccc(F)cc1,x,1%,2%,3%,15µM*,-4%
Cc1c(-c2cccc(NC(=O)Nc3ccccc3)c2)nc2ncccn12,x,x,x,x,19µM*,x
CC(=O)Nc1nnc(SCC(=O)N2C(C)CCCC2C)s1 (stereo not drawn),x,-2%,-3%,5%,0%,5%
Cc1ccc(C(=O)Nc2nc(-c3cc(Cl)sc3Cl)cs2)cc1,-69%,-1%,-11%,-3%,9.5µM*,6%
